Shown are actives, neighbours in structure and some others; about 13% of the full set was active somewhere.
USP10 block – inhibitors of human USP10 deubiquitinase; 47,000 compounds, 1.1% hits; purified USP10, Ub-rhodamine fluorescence, 60 min; inhibition, % at 20 µM; AID 1645856, 2021; Ubiquitin carboxyl-terminal hydrolase 10 (Homo sapiens), Q14694
Target sequence (Q14694 whole entry, looked up): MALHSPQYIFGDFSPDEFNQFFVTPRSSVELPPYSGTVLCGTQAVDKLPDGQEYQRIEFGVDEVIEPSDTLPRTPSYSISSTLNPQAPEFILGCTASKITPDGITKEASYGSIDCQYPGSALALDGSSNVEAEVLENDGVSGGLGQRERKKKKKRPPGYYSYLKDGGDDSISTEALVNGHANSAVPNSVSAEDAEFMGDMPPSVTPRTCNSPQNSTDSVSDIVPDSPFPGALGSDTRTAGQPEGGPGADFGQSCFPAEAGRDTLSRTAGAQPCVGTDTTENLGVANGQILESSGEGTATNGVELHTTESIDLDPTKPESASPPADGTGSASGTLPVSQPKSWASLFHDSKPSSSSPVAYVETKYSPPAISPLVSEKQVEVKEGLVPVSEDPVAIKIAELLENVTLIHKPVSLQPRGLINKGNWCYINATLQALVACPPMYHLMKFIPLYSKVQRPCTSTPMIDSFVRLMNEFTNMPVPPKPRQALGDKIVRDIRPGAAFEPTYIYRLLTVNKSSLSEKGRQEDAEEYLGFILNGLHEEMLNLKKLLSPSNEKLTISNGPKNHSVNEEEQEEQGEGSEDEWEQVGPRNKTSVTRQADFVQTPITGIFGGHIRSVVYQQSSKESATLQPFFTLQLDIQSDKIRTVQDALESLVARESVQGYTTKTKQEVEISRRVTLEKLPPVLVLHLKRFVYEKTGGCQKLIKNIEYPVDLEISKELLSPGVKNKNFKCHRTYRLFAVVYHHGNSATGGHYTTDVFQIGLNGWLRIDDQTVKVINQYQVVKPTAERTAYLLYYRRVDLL
USP8 inh – inhibitors of human USP8 deubiquitinase; Ubiquitin carboxyl-terminal hydrolase 8 (Homo sapiens), P40818; purified USP8, Ub-rhodamine cleavage fluorescence, 30 min; inhibition, % at 20 µM; 47,000 compounds, 4.2% hits; AID 1645853, 2021
USP28 block – inhibitors of human USP28 deubiquitinase; Ubiquitin carboxyl-terminal hydrolase 28 (Homo sapiens), Q96RU2; purified USP28, Ub-rhodamine cleavage fluorescence, 30 min; inhibition, % at 25 µM; 47,000 compounds, 3% hits; AID 1645857, 2021
USP30 inh – inhibitors of human USP30 deubiquitinase. 47,000 compounds, 5.3% hits. inhibition, % at 25 µM. AID 1645860, 2021. Ubiquitin carboxyl-terminal hydrolase 30 (Homo sapiens), Q70CQ3. purified USP30, Ub-rhodamine cleavage fluorescence
USP17 block – inhibitors of human USP17 deubiquitinase; Ubiquitin carboxyl-terminal hydrolase 17-like protein 5 (Homo sapiens), A8MUK1; purified USP17, Ub-rhodamine cleavage fluorescence, 3 h; inhibition, % at 50 µM; 47,000 compounds, 6.5% hits
Active calls of the source: *; nt = no result given. No stated cut-off is given here; in the data, active means inhibition above about 30%; inactive means the rest.

SMILES	USP10 block	USP8 inh	USP28 block	USP30 inh	USP17 block
N#Cc1cccc(NC(=O)COC(=O)c2n[nH]c3ccccc23)c1	31.3*	28.5	8.0	-119.8	47.5*
C[C@H](NC(=O)c1cccs1)c1nnc2ccccn12	1.6	27.9	19.9	30.3*	12.4
OC(c1ccc2c(c1)OCO2)c1ncc(-c2ccc3ccccc3c2)[nH]1 (stereo not drawn)	-5.7	40.0*	-1.9	-30.0	1.4
O=C(c1ccccn1)N(c1ccc(Oc2ccccc2)cc1)c1nc2ccccc2s1	1.9	-9.6	-23.0	-30.0	-19.2
COc1ccccc1NC(=O)N(CCCN1CCOCC1)Cc1cc2cc(C)cc(C)c2[nH]c1=O	0.6	9.9	2.7	21.5	9.1
O=c1[nH]c(-c2ccncc2)nc2c1CCN(Cc1ccc(Cl)cc1)C2	-0.2	11.8	8.6	42.7*	28.2
O=C(Nc1ccc(-c2nnc3n2CCCCC3)cc1)c1ccc2c(c1)OCO2	-3.4	-2.6	71.3*	2.2	-30.8
COc1ccc(CCC(=O)NC2CC(C)(C)Cc3nc(N4CCCC4)ncc32)cc1 (stereo not drawn)	-3.1	-32.7	-48.9	-194.2	-47.7
O=C(NCc1ccc2c(c1)OCO2)c1[nH]nc2c1COc1ccccc1-2	28.8	53.7*	31.1*	39.5*	60.1*
COc1ccc(C(=O)NCc2noc(C3CCCCC3)n2)cc1C#N	-0.4	-52.0	42.4*	-3.5	-14.3
N#Cc1ccc(C(=O)Nc2ccc3c(N4CCCC4)ncnc3c2)cc1	-2.0	22.8	-2.1	-12.5	31.3*
Cc1cc(OCC(=O)Nc2ccccc2F)nc(N2CCCCCC2)n1	0.0	1.6	3.5	0.1	-1.5
COc1cc([C@@H]2c3cc4c(cc3[C@H](O)[C@H]3COC(=O)[C@@H]23)OCO4)cc(OC)c1OC	7.7	1.9	34.8*	70.5*	62.8*
Cn1c(=O)c2cc(C(=O)Nc3ccc(F)cc3)cnc2n(C)c1=O	4.9	5.4	1.3	4.8	52.6*
O=C(Nc1ccc(-c2ccno2)cc1)C1CCN(S(=O)(=O)c2cccnc2)CC1	-1.6	-18.2	-9.5	-31.4	-15.6
COc1ccc(-c2nsc(NC(=O)Cc3cccc4ccccc34)n2)cc1OC	-9.4	4.0	32.7*	-57.1	0.2
CC1=C(c2ccc(C)c(C)c2)S(=O)(=O)NC1=NCC(=O)NCc1ccccc1	1.5	-3.9	nt	nt	28.0
CCc1ccc(NC(=O)CSc2[nH]c(=O)c(C(=O)O)cc2C#N)cc1	-2.1	54.5*	47.7*	19.7	42.4*
O=C(C1CCN(c2nc(-c3ccccc3)no2)CC1)N1CCN(c2ccccc2)CC1	0.7	4.7	-6.4	5.6	0.4
O=C(Nc1cccc(Cl)c1)c1[nH]nc2c1COc1ccccc1-2	26.3	75.0*	-47.6	-71.8	29.3
CC(=O)N1CCc2cc(S(=O)(=O)NCC3COc4ccccc4O3)ccc21 (stereo not drawn)	0.2	-39.4	9.2	8.2	37.8*
c1ccc(-c2nnc3ccc(SCc4ccccn4)nn23)cc1	5.3	-133.4	31.3*	24.3	0.4
CC(=O)C1=C(C)Nc2nc3ccccc3n2C1c1ccco1 (stereo not drawn)	-6.4	-9.9	-27.7	-416.6	26.8
CCC(C(=O)Nc1ccc(C)cc1C)n1c(C)nc2onc(C)c2c1=O (stereo not drawn)	5.3	9.1	15.2	38.3*	30.9*
Cc1ccc2c(c1)[nH]c1c(N3CCc4ccccc4C3)ncnc12	2.5	34.9*	6.5	-53.3	42.9*
SMILES	USP10 block	USP8 inh	USP28 block	USP30 inh	USP17 block
COc1cccc(CN2CCn3nc(-c4ccccc4OC)cc3C2)c1	3.7	7.5	10.9	-0.9	14.4
O=C(Nc1nc2c(s1)CCCC2)c1cn(-c2ccccc2)nc1-c1ccccc1	7.2	28.3	11.0	4.0	18.0
CCN1C[C@H]2C3(CCN(C(=O)c4cc(C)on4)CC3)CC[C@@]2(C(=O)N(C)C)C1	-1.0	-100.4	0.4	-6.6	-13.4
O=C(NCc1noc(Cc2ccccc2)n1)c1ccc(-c2noc(C3CC3)n2)cc1	4.3	-0.9	13.1	16.9	8.8
COCCn1c(=S)[nH]c2cc(C(=O)NCCSCc3ccccc3)ccc2c1=O	21.2	8.7	17.1	70.5*	27.0
O=C1COc2ccc(C(=O)c3ccccc3C(=O)NC3CC3)cc2N1	5.2	2.5	nt	nt	4.2
Cc1cc(C)n(CC2CCCCN2C(=O)CCc2nccs2)n1 (stereo not drawn)	0.1	-3.0	-7.0	-0.7	-3.2
CCCCOc1ccc(N(C(=O)CCCC(=O)Nc2ccccn2)C(C(=O)NC2CCCC2)c2ccc(F)cc2)cc1 (stereo not drawn)	2.4	8.0	-0.1	2.4	-1.6
O=C(NC1CCN(Cc2c[nH]c3ccccc23)CC1)C1CCCCC1	-3.9	-9.4	6.9	-22.3	-13.4
CC(=O)N1CCC(c2cncc(N3CC4(CCCCC4)OC3=O)n2)CC1	4.6	0.9	-5.0	-0.3	-2.9
CC1c2cc3c(cc2CCN1CC(=O)Nc1cc(Cl)ccc1-n1cncn1)OCCCO3 (stereo not drawn)	-3.5	46.9*	-8.8	-24.6	19.1
O=C(CSc1ccc(N2CCC(C(=O)NC3CC3)CC2)nn1)Nc1cccc(Cl)c1	-7.2	-9.9	-17.9	-91.1	37.7*
CC1(C(=O)NCc2ccccc2)CCC(=O)N1CCc1ccccc1 (stereo not drawn)	0.0	2.1	nt	nt	5.3
N#Cc1ccc(OCc2noc(-c3ccc(F)cc3)n2)cc1	1.4	38.4*	22.6	-14.5	7.0
COCc1cc(=O)n(Cc2ccccc2C)c(N2CCCC2)n1	1.4	0.7	-5.9	-11.6	nt
O=C(CCN=C1NS(=O)(=O)c2ccccc21)Nc1cccc(-c2nnc3n2CCCCC3)c1	0.0	0.5	7.9	10.8	3.5
Cc1cc(N2C(=O)c3oc4ccc(F)cc4c(=O)c3C2c2cccc(OCc3ccccc3Cl)c2)no1 (stereo not drawn)	4.6	31.4*	-1.5	6.5	-4.3
O=C(NC1CCN(Cc2ccccc2)CC1)c1cc(CN2CCOCC2)on1	-2.8	-1.9	3.9	-11.2	-6.8
CC(C)(C)c1ccccc1NC(=O)c1ccc2c(c1)SC1=NS(=O)(=O)CCN12	-2.1	-1.0	31.1*	-8.0	11.8
O=C(NCc1ccc(F)c(Cl)c1)C1CCN(c2nc3nc[nH]c(=O)c3s2)CC1	-0.3	10.0	-1.5	-14.8	-0.5
COc1ccc(C(=O)Nc2ccc(Cn3cncn3)cc2)cc1F	2.3	14.7	34.9*	2.9	3.2
CC(NC(=O)CN(C)c1nnc(N2CCCC2=O)s1)c1ccccc1 (stereo not drawn)	0.2	2.9	5.1	26.9	5.4
Cc1ccc(-c2nc(SCC(=O)N3CCCC3)c3c(=O)n(C)c(=O)n(C)c3n2)cc1	0.3	-16.1	6.8	39.4*	16.1
COc1ccc(NC(=O)C2CCN(c3cncnc3N(C)C)CC2)cc1OC	-2.4	-11.0	72.2*	-7.5	2.5
O=C(NCC12CC3CC(CC(C3)C1)C2)c1ccc2ccccc2c1	7.4	15.8	7.2	20.7	11.8
C[C@]12C(=O)N(Cc3ccco3)CC(=O)N1CC(c1ccc(Br)cc1)c1c2[nH]c2ccccc12 (stereo partly drawn)	-1.1	-14.6	6.9	-53.1	34.0*
